# Several values for one entry are separate records, joined by “and”; a condition that tells them apart may be missing. Identical values can stand only once. The campaign covered roughly 16,000 compounds. About 4,000 (25%) were called active. Not shown: some 26% with an inconclusive outcome. Calls come from the whole dose curve; as a rule, active = well fitted curve in the direction sought with a large enough effect; inconclusive = small, poorly fitted or top-dose-only effect, or effect the other way; inactive = no such curve, though single readings can be large or run the other way. Only a sample is shown. More than one record can exist for a structure, and the calls need not agree.
# Biological target: Cytochrome P450 2C9 (Homo sapiens) (UniProt P11712)
# Sequence (P11712 whole entry, looked up): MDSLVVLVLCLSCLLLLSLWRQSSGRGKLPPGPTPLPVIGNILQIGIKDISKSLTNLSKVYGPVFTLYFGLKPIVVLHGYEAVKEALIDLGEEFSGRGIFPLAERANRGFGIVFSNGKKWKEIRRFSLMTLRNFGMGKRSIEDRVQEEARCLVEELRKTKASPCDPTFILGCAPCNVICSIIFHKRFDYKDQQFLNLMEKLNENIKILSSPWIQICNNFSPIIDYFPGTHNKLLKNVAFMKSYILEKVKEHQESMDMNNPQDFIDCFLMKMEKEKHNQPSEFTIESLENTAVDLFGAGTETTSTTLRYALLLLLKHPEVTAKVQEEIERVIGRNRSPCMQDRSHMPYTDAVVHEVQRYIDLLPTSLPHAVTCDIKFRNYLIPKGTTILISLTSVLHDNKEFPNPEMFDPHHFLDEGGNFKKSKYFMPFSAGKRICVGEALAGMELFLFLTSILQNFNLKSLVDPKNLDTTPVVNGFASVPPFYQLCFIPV
# Assay: Cytochrome panel assay with activity outcomes
# Settings: recombinant CYP, pro-luciferin dealkylation, luminescence, p450-cyp2c9; series mostly up to 57.1 µM
# % is set by controls: 0 for no effect and ±100 for the full control effect.
Compound,"activity, negative = inhibition",AC50
N[C@@H](CSC(=O)c1ccccc1)C(=O)O,18.3% [at 11.4 µM] (inactive),–
CCC(=O)Nc1ccc2c(c1)C(=O)c1ccccc1C2=O,–,3.16 µM (active)
NC(=O)N[C@H]1NC(=O)NC1=O,–,inactive
CCS(=O)(=O)N1CCC(C(=O)NCCCN2CCCC2)CC1,–,inactive
COc1ccccc1N1CCN(C(=O)/C=C/c2ccc3c(c2)OCO3)CC1,–,14.1 µM (active)
COc1ccc([N+](=O)[O-])cc1N(CC(O)CN(CC(C)C)CC(C)C)S(=O)(=O)c1ccccc1 (stereo not drawn),–,12.6 µM (active)
CCn1nccc1C(=O)Nc1nc2ccccc2n1CCN1CCCCC1,–,inactive
O=C1CSc2ccc(C(=O)NCCC3=CCCCC3)cc2N1,–,inactive
CCN(c1ccccc1)c1cc(NC)[n+](C)c(C)n1,–,inactive
Cc1cc(Cc2cc(C)cc(C(C)(C)C)c2O)c(O)c(Cc2cc(C)cc(C(C)(C)C)c2O)c1,–,3.16 µM (active)
CN1CCN(C2CC(=O)N(Cc3ccc(N4CCCC4=O)cc3)C2=O)CC1 (stereo not drawn),–,inactive
O=C(NCc1n[nH]c(=S)n1-c1cccc(Cl)c1)c1ccc(S(=O)(=O)N2CCCC2)cc1,–,17.8 µM (active)
CN(C)c1nc(NCc2ccccc2)nc(N/N=C/c2ccc(Cl)cc2Cl)n1,–,inactive
CC(=O)Nc1ccc(OC[C@@H](O)CNC(C)C)cc1,–,inactive
Cc1cc2c(cc1C)NC(c1nc3ccccc3[nH]1)C1=C(CC(C)(C)CC1=O)N2 (stereo not drawn),–,inactive
COc1ccc(-c2nnc(-c3cccnc3)o2)cc1,–,inactive
COCCn1c(=O)c(-c2ccccc2)nc2cnc(N(C)C)nc21,–,20 µM (active)
CCc1nnc(NC(=O)CCC(=O)NCc2ccccc2OC)s1,–,inactive
CN(C)CCCc1cc(C(=O)Nc2ccc(-c3ccncc3)cc2)ccc1O,–,inactive
CSc1ncnc2c1ncn2[C@@H]1O[C@@H](CO)[C@H](O)O[C@@H]1O,1.22% [at 11.4 µM] (inactive),–
C=C1C=C(Br)C2(OCCCO2)[C@H]2OC12 (stereo partly drawn),13.6% [at 11.4 µM] (inactive),–
C=CCN1CCc2cc(O)c(O)cc2[C@H](c2ccccc2)C1,–,inactive
COc1ccc(/C=C2\OC(=O)c3c(OC)cccc32)cc1OC,–,inactive
Cc1cccc(OCC(=O)N2CCC(N3CCCCCC3)CC2)c1,–,inactive

Compound,"activity, negative = inhibition",AC50
Cc1ccccc1NC(=O)c1cnc(Nc2nc3ccccc3s2)nc1C,–,inactive
Cn1cc(/C=N/n2cnc3scc(-c4ccccc4)c3c2=O)c2ccccc21,–,5.01 µM (active)
Cc1ccc(N(C(=O)Cn2nnc(-c3ccc(F)cc3)n2)C(CC(C)C)C(=O)NCC2CCCO2)cc1 (stereo not drawn),–,3.98 µM (active)
CCCC(=O)Nc1nnc(CCN2CCCCC2)s1,–,inactive
CCN(CC)CCOc1ccc(Cc2ccccc2)cc1,–,15.8 µM (active)
CC1=C(CC(=O)O)c2cc(F)ccc2/C1=C\c1ccc(S(C)=O)cc1 (stereo not drawn),–,inactive and 12.6 µM (active)
CC[C@H]1C2=C3C(CC[C@H]4C(OCc5ccc(F)cc5C(F)(F)F)OC[C@](C)([C@@H]34)N(C(=O)OC(C)(C)C)C2)C(COC)C1COC (stereo partly drawn),–,inactive
CCN(CC)CCNc1ccc(CO)c2sc3ccccc3c(=O)c12,–,inactive
CC1(C)CC(NCc2ccc3c(c2)OCO3)CCO1 (stereo not drawn),–,inactive
Cc1cccc2c(SCC(=O)NCC3CCCO3)nc(-c3ccc(F)cc3)nc12 (stereo not drawn),–,3.98 µM (active)
C[C@H](NCCc1ccc(O)cc1)[C@@H](O)c1ccc(O)cc1,–,inactive
COC(=O)c1sccc1-c1ccc(C(=O)Nc2cccnc2)o1,–,5.01 µM (active)
CC1CC2=C(NC(=S)NC2c2ccc(F)cc2)/C(=C/c2ccc(F)cc2)C1 (stereo not drawn),–,8.91 µM (active)
Cc1ccccc1NS(=O)(=O)c1ccc2[nH]cc(C(=O)N(C)Cc3ccco3)c(=O)c2c1,–,12.6 µM (active)
C[C@@]12CCC(=O)C=C1CC[C@H]1[C@@H]2[C@@H](O)C[C@]2(C)[C@@H]1CC[C@@]2(O)C(=O)CO,-3.75% [at 11.4 µM] (inactive),–
CC(C)N1CCN(c2ccc(OC[C@@H]3CO[C@@](Cn4cncn4)(c4ccc(Cl)cc4Cl)O3)cc2)CC1,–,inactive
COc1cccc(Cn2c(=O)c(-c3cc(F)cc(F)c3)nc3cnc(N(C)C)nc32)c1,–,inactive
O=C1[C@H]2[C@H]3[C@H](O)[C@H](O)C/C(=N/OC[C@@H](O)COCc4ccco4)[C@H]3CC[C@@H]2C(=O)N1C1CCCCC1,23.1% [at 11.4 µM] (inactive),–
N[C@H](C(=O)O)[C@@H](O)c1cnc[nH]1,20.3% [at 11.4 µM] (inactive),–
N#Cc1cccc(-c2cc(NCc3ccccc3)ncn2)c1,10.6% [at 2.29 µM] (inactive),–
C/C(CCN1CCCCc2nc(C)c(C)cc21)=N\O[C@@H](C)c1cn([C@H](CO)Cc2ccccc2)nn1,6.66% [at 11.4 µM] (inactive) and -0.809% [at 11.4 µM] (inactive),–
O=C1C(=O)c2ccccc2C(O)=C1C(CCc1ccccc1)C1=C(O)c2ccccc2C(=O)C1=O,–,3.16 µM (active)
CCN1C(=O)CC(N2CCN(CC(=O)NC(C)C)CC2)C1=O (stereo not drawn),–,inactive
O=C(Nc1nnc(SCc2ccc(Cl)cc2Cl)s1)C1COc2ccccc2O1 (stereo not drawn),–,7.08 µM (active)

Compound,"activity, negative = inhibition",AC50
COCCCNC(=O)C(=O)N/N=C/c1ccc(OCC(=O)Nc2cccc(Cl)c2C)c(OC)c1,–,inactive
CCN1C(=O)[C@H]2[C@H]3[C@H](O)[C@H](O)C/C(=N/O[C@@H]4O[C@@H](COC(C)=O)[C@@H](OC(C)=O)[C@@H](OC(C)=O)[C@H]4OC(C)=O)[C@@H]3CC[C@@H]2C1=O,19.4% [at 11.4 µM] (inactive),–
COc1ccc(CNC(=O)c2csc(Cc3ccc(Cl)cc3)n2)cc1,–,3.98 µM (active)
COC(=O)c1ccc(NC(=O)Cn2nc(-c3ccncc3)nc2SCC(=O)Nc2nccs2)cc1,–,0.224 µM (active)
Nc1ccc(S(=O)(=O)Nc2ccc(Cl)nn2)cc1,–,inactive
Cc1cc2c(nc1C)CCCCN2C[C@H](C)O/N=C\[C@@H](C)[C@H](OCc1ccccc1)C(C)C,-8.65% [at 11.4 µM] (inactive),–
CCOC(=O)[C@H](CCc1ccccc1)N[C@@H](C)C(=O)N1CCC[C@H]1C(=O)O,–,inactive
COCC(=O)N1CCC2(CC1)CCN(C(=O)Nc1cccc(F)c1)CC2,–,inactive
COC(=O)c1c(-n2c(C)cc(C=O)c2C)sc2c1CCCC2,–,1.12 µM (active)
CN(C)CCOC(=O)[C@@H](c1ccccc1)C1(O)CCCC1,–,inactive
Cc1cc(C)n(-c2nc(NCC(C)O)c3c4c(sc3n2)COC(C)(C)C4)n1 (stereo not drawn),–,15.8 µM (active)
CCOc1cccc(C2C(C(=O)c3ccc(C)o3)=C(O)C(=O)N2Cc2ccncc2)c1 (stereo not drawn),–,12.6 µM (active)
Oc1ccc(Cl)cc1C=Nc1cnc2ccccc2c1,1.22% [at 11.4 µM] (inactive),–
Cc1ccc(S(=O)(=O)N[C@H](CN)C(=O)O)cc1,-0.685% [at 11.4 µM] (inactive),–
CC(=O)OCC1=C(C(=O)O)N2C(=O)[C@@H](NC(=O)Cc3cccs3)[C@@H]2SC1,–,inactive
Cc1nn(C(=O)c2cccnc2)c(C)c1Sc1ccc(Br)cc1,–,10 µM (active)
CCOC(=O)c1[nH]c(C(=O)O)c(CCN(CC)CC)c1C,–,inactive
CN(C)c1ccc(N=C/C=C2\N(C)c3ccccc3C2(C)C)cc1,–,inactive
CCNC(=S)NNC(=O)c1cc(C)on1,–,inactive
COCC(=O)N1CCC2(CC1)CN(C(=O)Nc1cccc(F)c1)C2,–,inactive
CCCCNc1c(C(=O)OCC)c(C)nc2c1cnn2CC,–,inactive
Cc1cccc(NC2=NC(=S)N(c3ccc(C(=O)O)cc3)C23CCCCC3)c1,–,25.1 µM (active)
c1cnc(Nc2nc(-c3ccc4ccccc4c3)cs2)nc1,–,inactive
O=C(O)CCSC1=NCCN1,2.01% [at 11.4 µM] (inactive),–

Compound,"activity, negative = inhibition",AC50
O=C1CCCCC(=O)c2ccccc2N1,–,inactive
COc1ccc(C(C)(C)C)cc1NC(=O)c1cncc(Br)c1,–,20 µM (active)
CN(C)Cc1ccccc1-c1nccc(NCc2cccs2)n1,13.4% [at 2.29 µM] (inactive),–
C[C@@H]1/C=C\CC(=O)OC[C@H](C)C(=O)N2CCC[C@@H]2C(=O)OC1,-11.7% [at 11.4 µM] (inactive),–
CCCNC(=O)OC[C@@H]1O[C@H](CCO/N=C\C[C@H]2C=C[C@H](OC(C)=O)[C@@H](COC(C)=O)O2)C=C[C@@H]1Oc1ccc(OC)cc1,-11.7% [at 11.4 µM] (inactive),–
COc1ccc(N2C(N)=NC(N)=NC2(C)C)cc1,–,inactive
CS(=O)(=O)Nc1ccc([N+](=O)[O-])cc1OC1CCCCC1,–,inactive
Cc1ccccc1OCC(=O)Nc1sc(C(=O)Nc2cccc(C)c2C)c(C)c1C#N,–,inactive
O=C(O)[C@@H]1[C@@H]2C[C@H]([C@@H](Br)[C@H]2N2C(=O)CCC2=O)[C@@H]1C(=O)O,8.14% [at 11.4 µM] (inactive),–
Cc1cc(Cl)ccc1Oc1ncc(-c2ccc(Cl)cc2)cn1,–,inactive
N#CCCn1c(=O)cnc2cnc(N3CCOCC3)nc21,–,inactive
CC(C)NC(=O)N1CCCC2(CCN(C(=O)c3csnn3)CC2)C1,–,inactive
CCC/C=C(\CCC)C(NS(=O)(=O)c1cccs1)c1ccc(C(=O)OC)cc1 (stereo not drawn),–,2 µM (active)
COCCn1c(=O)c(-c2cccc(F)c2)nc2cncnc21,–,inactive
Cc1noc(C)c1C(=O)N1CCC2(CCN(C(=O)Nc3ccccc3)CC2)CC1,–,inactive
Cc1nn(Cc2ccc(Cl)cc2)c(C)c1NC(=O)CSc1nc2c(c(C(F)(F)F)n1)CCc1ccccc1-2,–,1.41 µM (active)
COc1ccc(N2CC(C(=O)Nc3cc(C)on3)CC2=O)cc1 (stereo not drawn),–,14.1 µM (active)
O=C(O)c1ccc(NS(=O)(=O)Cc2ccccc2)cc1,-7.98% [at 11.4 µM] (inactive),–
Cc1ccccc1NC1=C(C(=O)c2ccccc2)N(C)S(=O)(=O)c2ccccc21,–,3.55 µM (active)
O=C(N/N=C1/C[C@@H](O)[C@@H](O)[C@@H]2[C@@H]3C(=O)N(Cc4ccccc4)C(=O)[C@H]3CC[C@H]12)OCc1ccccc1,4.61% [at 11.4 µM] (inactive),–
CC(C)C(=O)N[C@H]1CCCN1C(=O)/C=C\c1ccccc1,-2.39% [at 11.4 µM] (inactive),–

# — PubChem BioAssay AID1851 (National Center for Advancing Translational Sciences (NCATS), 2009)
